Drawing on the OligoGym collection, this text covers sensor-assay potency score (higher = more potent) for 39 sequences.
Note: reference of the scale not given here.

The target in one assay is TXNDC17. The assay can be described thus: pooled miR-30 sensor sort-seq; sequence = guide strand. The note with it: shRNA.
Sequence AGTAGATGAACACACATCCTTC had a sensor-assay potency score (higher = more potent) of -1.77. Regarding TAAGTAGTGTAGGCACTGCTGT, the sensor-assay potency score (higher = more potent) is -0.733.

As to TAGATGAACACACATCCTTCAC, the sensor-assay potency score (higher = more potent) was -0.655. Same read-out and setting: with ATTGATACTAGAACAAATCAGG the figure was -0.62; with TTCTGAAGTCATTATTTGGATC, -0.868. TTAAGTAGTGTAGGCACTGCTG gave a sensor-assay potency score (higher = more potent) of -0.868. On to AAGACACTCAGATTCTACCAGT, for which the sensor-assay potency score (higher = more potent) is -0.12.

Consider TTACTTTCAAGTTTTTTCTGAA, for which the sensor-assay potency score (higher = more potent) is 0.123. Take TTTTTCTGAAGTCATTATTTGG: the sensor-assay potency score (higher = more potent) is -1.37.

In the case of TTTTCTGAAGTCATTATTTGGA, the sensor-assay potency score (higher = more potent) was -0.354. For TTTCTGAAGTCATTATTTGGAT, the sensor-assay potency score (higher = more potent) is -0.595.

In another assay the target is TXNDC2. The description is as above. The following applies: shRNA.
Sequence TTTCCAAGAACTCTAGGGCCAG registered a sensor-assay potency score (higher = more potent) of -0.912. In turn, TTTTATAAAACTGAAAGGTTGG gave a sensor-assay potency score (higher = more potent) of -0.0568. TTTTTTATAAAACTGAAAGGTT gave a sensor-assay potency score (higher = more potent) of -0.527. Turning to TCTTCTGAGGACTTGGGGCTGT, the sensor-assay potency score (higher = more potent) is -0.284. As to TTCTTCTTCAGGCTTTAGGATG, the sensor-assay potency score (higher = more potent) is -1.62. For TTGGGGATGTCAATCTCCTTGG, the sensor-assay potency score (higher = more potent) is -0.981.

In the case of TTCTTCTGAGGACTTGGGGAGG, the sensor-assay potency score (higher = more potent) is -1.18.

TTCCAAGAACTCTAGGGCCAGG gave a sensor-assay potency score (higher = more potent) of -1.16. With TTTTTCTGAGGACTTGGGGAGG, the sensor-assay potency score (higher = more potent) is -1.18. TCTTCTAGGGACTTGGGGCTGT yielded a sensor-assay potency score (higher = more potent) of -0.62. In turn, TAGGATGTCACCCTCCTTGGAT had a sensor-assay potency score (higher = more potent) of -0.739. Still for that read-out and setting: under AAGAATGGTCTGATGGTCCTGC stands 0.56.

A further assay has as its target UBA1. The assay is described as above. The note with it: shRNA.
Turning to TTCTTGAGCAGCTCACAGCCAA, the sensor-assay potency score (higher = more potent) was -0.992. Sequence TTTAACTTCGTGACATCCCAGG yielded a sensor-assay potency score (higher = more potent) of -0.746. Regarding TTCTCTTGCAGGTCTGAGCCAA, the sensor-assay potency score (higher = more potent) was -0.695. On the same count and under the same terms, under TTCCGGTAGTAGACACAGCGGC stands -0.978. TACTTTGACCTGACTGACGATG: the sensor-assay potency score (higher = more potent) was -0.507. On to TTGGTGAGCACCACCACCTGGA, for which the sensor-assay potency score (higher = more potent) amounted to 0.0519.

Take TATGTCTGCTTCACTGCCGTTC: the sensor-assay potency score (higher = more potent) was -0.544. On the same count and under the same terms, under TATAGTACTGGTGACGTGGTGC stands 0.491; under TTAGGTACTTTGACCTGACTGA, -0.00997. The same measure, in the same setting: with TTCTTAGGTACTTTGACCTGAC the figure was 0.097.

With ATTCTTGTAGGAGTCAAGCTGT, the sensor-assay potency score (higher = more potent) is 0.0651. TTGACATCAAAGGTGAGCGGGT had a sensor-assay potency score (higher = more potent) of -0.267.

A further assay has as its target UBA3. Described as above. The note with it: shRNA.
In the case of TAGAACTTTACATGTATCTAAC, the sensor-assay potency score (higher = more potent) was -0.95. Turning to TTGAATAGTACAGTCTGTGGGG, the sensor-assay potency score (higher = more potent) stood at 0.37. In turn, ATCTACATCATTAAACACCAAG gave a sensor-assay potency score (higher = more potent) of -1.38. For the sequence TTGTCGATAGAAAGTGTCGTTA, the sensor-assay potency score (higher = more potent) is -0.471.
